“And” between values parts separate entries of the source, which are not always exact repeats. Equal entries are not always repeated. Records with an inconclusive call do not appear. Unmarked numbers belong to inactive results. The source made the active and inactive calls. Calls come from the whole dose curve; as a rule, active = well fitted inhibition curve with a large enough effect; inconclusive = small, poorly fitted or top-dose-only effect; inactive = flat fitted curve, though single readings scatter.
Potency is the fitted concentration of half-maximal effect.

The target of the test is Glutathione peroxidase 1 (Homo sapiens) (UniProt P07203). The experiment in a line: Primary qHTS Assay for Inhibitors of Recombinant Selenoprotein Glutathione Peroxidase 1 (GPX1) (AID 1845191). Note: nearly all actives have a fitted effect of over 65% in size. As to conditions: recombinant GPX1, GR-coupled NADPH fluorescence, 15 min; series mostly up to 48.8 µM; activity, negative = inhibition: at the top concentration. The text has this: Assay Provider: Elias S.J. Arner MD PhD.
Chain of Glutathione peroxidase 1 (Homo sapiens) (P07203 whole entry, looked up): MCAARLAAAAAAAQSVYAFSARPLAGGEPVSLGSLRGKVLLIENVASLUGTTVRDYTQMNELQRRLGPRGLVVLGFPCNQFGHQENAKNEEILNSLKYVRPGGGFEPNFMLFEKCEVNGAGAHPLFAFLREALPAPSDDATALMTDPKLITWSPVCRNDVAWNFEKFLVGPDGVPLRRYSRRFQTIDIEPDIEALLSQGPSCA
Department of Medical Biochemistry and Biophysics
Karolinska Institutet, Solna, Stockholm, Sweden
Selenoprotein glutathione peroxidases (GPX), like the ubiquitously expressed GPX1 and the ferroptosis modulator GPX4, enact their antioxidant activities by reducing hydroperoxides using glutathione. […] GPX1 and GPX4 inhibitors have thus shown promise as anti-cancer agents. Existing inhibitors are often promiscuous, or modulate GPX activity only indirectly, so novel direct inhibitors identified through screening against GPX1 and GPX4 could be valuable. Here, we developed optimized glutathione reductase (GR)-coupled GPX assays for the biochemical high-throughput screen (HTS) of almost 12,000 compounds with known mechanisms of action. Initial hits were triaged using a GR counter-screen, assessed for isoform specificity using a separate GPX2 assay, and were assessed for general selenocysteine-targeting activity using a thioredoxin reductase (TXNRD1) assay. With this suite of assays, we identified novel GPX1/GPX2- and GPX4-specific inhibitors and can here present a validated pipeline for future discovery research for selenoprotein-targeting agents.
SEQUENCE No. (e.g., 1, 2, 3, etc.); […] (e.g., Cells, Incubation, Reagent, etc.); VALUE; DESCRIPTION.
1; Reagent 1; 3 uL; GPx1 enzyme or no enzyme control in 1536-well, black, solid Greiner assay plate.
2; Compound; 25 nL; Kalypsis pin tool (Wako USA) equipped with a 1536-well pin head.
3; Incubation; 30 min; room temperature.
4; Reagent 2; 1 uL; 10 nM GPX1, 1 mM GSH, 0.5 mM CHP, 0.5 mM NADPH, 100 nM GR, 0.01% BSA substrate
5; Detection; Fluorescence; ViewLux microplate reader, excitation 340 nm and emission 450 nm.
6; Incubation; 15 min; room temperature.
7; Detection; Fluorescence; ViewLux microplate reader, excitation 340 nm and emission 450 nm.
NOTES (numbers refer to Sequence numbers above)
1. 3 uL of 16.66 nM GPX1 and 0.016% BSA in assay buffer (50 mM Tris-HCl, 2 mM EDTA (pH 7.5), 150 mM NaCl) was added to columns 3-48 of 1536-well assay plates using a BioRAPTR Flying Reagent Dispenser (Let's Go Robotics (LGR), Carlsbad, CA). A no-enzyme control (0.01% BSA in TES assay buffer) was added to columns 1-2.
2. 25 nL of test compounds and DMSO controls were added to each well with a pin tool (Kalypsys).
3. The assay plates were incubated for 30 minutes at room temperature.
4. 1 uL of master mix (500 nM glutathione reductase (GR), 5 mM reduced glutathione (GSH), 2.5 mM NADPH in assay buffer) was added. 1 uL of cumene hydroperoxide (CHP) ([2.5 mM] in 50% EtOH) was then added within 5 minutes to initiate the reaction. Final concentrations were: 10 nM GPX1, 1 mM GSH, 0.5 mM CHP, 0.5 mM NADPH, 100 nM GR, 0.01% BSA.
5. Initial fluorescence readout (t=0) at 340/450 nm was measured using a ViewLux multimodal detector (PerkinElmer, Waltham, MA).
7. Endpoint fluorescence readout (t=15) at 340/450 nm was measured 15 min after room temperature incubation.
On to `NC1CONC1=O` (stereo not given), for which the “activity, negative = inhibition” value is -12.9%.

`COC(=O)C1=C(C)NC(C)=C([N+](=O)[O-])C1c1ccccc1C(F)(F)F` (stereo not given): the “activity, negative = inhibition” value is -14.2%. For the compound `COc1ccc(-c2cc3ncc(C)n3c(Nc3ncccc3C(N)=O)n2)cc1OC`, the result was inactive. For the compound `NC(=O)CNCCC(c1ccccc1)c1ccccc1`, the “activity, negative = inhibition” value is 4.94%.

In the case of `NC(=Nc1ccccc1)NC(=O)c1nc(Cl)c(N)nc1N`, the “activity, negative = inhibition” value is -22.2%. `NC(=O)c1cc[n+](CC2=C(C(=O)O)N3C(=O)[C@@H](NC(=O)[C@@H](c4ccccc4)S(=O)(=O)[O-])[C@H]3SC2)cc1`: the Potency was 4.53 µM (active) and 28.2 µM (active). As to `Nc1nc2ccc(Cl)cc2c2nc(-c3ccco3)nn12`, the “activity, negative = inhibition” value is -9.57%. For the compound `O=c1cc(-c2ccccc2F)[nH]c2cc3c(cc12)OCO3`, the “activity, negative = inhibition” value was -26.7%. On to `Nc1ccc(-c2nc3ccc(-c4nc5ccc(N)cc5[nH]4)cc3[nH]2)cc1`, for which the “activity, negative = inhibition” value is -14.1%. For `Oc1ccc(Cn2cc[nH]c2=S)cc1`, the “activity, negative = inhibition” value was -11.7%. For the compound `C=CC[C@H](N)C(=O)O`, the result was inactive. As for `O=C(O)c1cccnc1C(=O)O`, the “activity, negative = inhibition” value is -16.9%. Regarding `O=c1oc(Cl)c(Cl)c2ccccc12`, the “activity, negative = inhibition” value is -7.45%. Consider `CN1CCN(c2nc3cc(C(F)(F)F)ccc3n3cccc23)CC1`, for which the “activity, negative = inhibition” value is -16%. Still for that read-out and setting: to `N=C(N)c1ccccc1` belongs -10.1%. Turning to `Nc1ncnc2c1ncn2C1CCCO1` (stereo not given), the outcome was inactive. As for `N=S(=O)(O)Cc1noc2ccccc12`, the result was inactive. For `CO/N=C(\C(=O)N[C@@H]1C(=O)N2C(C(=O)O)=C(CSc3nc(=O)c(O)nn3C)CSC12)c1csc(N)n1` (stereo not given in full), the Potency is 25.1 µM (active). Take `N[C@H](C(=O)O)c1cc(O)cc(O)c1`: the “activity, negative = inhibition” value is -7.36%. For `NC(N)=N[C@@H](CCC(=O)O)C(=O)O`, the result was inactive. For `CCC(=O)N1CCN(C(=O)c2ccccc2)CC1`, the “activity, negative = inhibition” value is -6.68%.

Regarding `Cn1c(=O)c2[nH]c(-c3ccc(S(=O)(=O)O)cc3)nc2n(C)c1=O`, the Potency is 10 µM (active). With `CC(C)(C)c1cc(/C=C(\C#N)C(N)=S)cc(C(C)(C)C)c1O`, the result was inactive. On to `N[C@H](C(=O)O)[C@H](Cc1ccccc1)C(=O)O`, for which the “activity, negative = inhibition” value was 1.95%. As to `CNC(=O)c1cc2c(cn1)[nH]c1ccccc12`, the “activity, negative = inhibition” value is -0.715%. On to `CCOC(=O)C12CC1/C(=N/O)c1ccccc1O2` (stereo not given), for which the “activity, negative = inhibition” value is 1.96%. Regarding `CC[C@@H]1Cc2cc(O)ccc2C2=C1c1ccc(O)cc1C[C@H]2CC`, the outcome was inactive. Turning to `NC(=O)c1ccccc1`, the result was inactive. Consider `CN(C)C(=O)/N=N/C(=O)N(C)C`, for which the outcome was inactive. With `NC(N)=NC(N)=Nc1cccc(Cl)c1`, the “activity, negative = inhibition” value is -20%.

As to `N[C@H]1CONC1=O`, the “activity, negative = inhibition” value was 2.16%. In the case of `CCC1(O)CC2CN(CCc3c([nH]c4ccccc34)[C@@](C(=O)OC)(c3cc4c(cc3OC)N(C=O)C3[C@]45CCN4CC=C[C@@](CC)([C@@H](OC(C)=O)[C@]3(O)C(=O)OC)[C@H]45)C2)C1` (stereo not given in full), the “activity, negative = inhibition” value is -19%. Consider `Cn1cc(C(=O)OCC2CCN(CCNS(C)(=O)=O)CC2)c2ccccc21`, for which the “activity, negative = inhibition” value was -7.05%.

As to `NC(Cc1cccc(-c2ccccc2CP(=O)(O)O)c1)C(=O)O` (stereo not given), the “activity, negative = inhibition” value is 3.39%. Same read-out and setting: with `COc1ccccc1N1CCN(CCCCNC(=O)c2ccc3ccccc3c2)CC1` the figure was -7.65%. With `O=C(OCCN1CCOCC1)C1(c2ccccc2)CCCCC1`, the result was inactive. As to `COc1cc([C@@H]2c3cc4c(cc3[C@H](O)C3COC(=O)[C@@H]32)OCO4)cc(OC)c1OC` (stereo not given in full), the outcome was inactive. For `COc1cc(/C=C(\C#N)C(=O)c2ccc(O)c(O)c2)cc(I)c1O`, the “activity, negative = inhibition” value is -1.96%. In the case of `O=c1[nH]ccc2c(O)cccc12`, the “activity, negative = inhibition” value was -34.3%. As for `CC(C)C[C@H](NC(=O)[C@H](O)[C@H](N)Cc1ccccc1)C(=O)O`, the outcome was inactive.

The values above are taken from PubChem BioAssay (NCATS).
